Screening data deposited in PubChem BioAssay by The Scripps Research Institute Molecular Screening Center.
An excerpt weighted towards active compounds, which were near 2% of everything screened.
CHRM4 PAM – potentiates acetylcholine response at human M4 receptor; P08173; AID 624126; hit rate 0.4% among 360,000; activation, % at 3 µM; CHO-K1 hM4/Gqi5, Fluo-8 calcium fluorescence, ACh EC20; 0% = ACh EC20, 100% = maximal ACh;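 active means activation above its plate's cutoff, the mean activation of sample wells plus 3 SD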
Target sequence (P08173 whole entry, looked up): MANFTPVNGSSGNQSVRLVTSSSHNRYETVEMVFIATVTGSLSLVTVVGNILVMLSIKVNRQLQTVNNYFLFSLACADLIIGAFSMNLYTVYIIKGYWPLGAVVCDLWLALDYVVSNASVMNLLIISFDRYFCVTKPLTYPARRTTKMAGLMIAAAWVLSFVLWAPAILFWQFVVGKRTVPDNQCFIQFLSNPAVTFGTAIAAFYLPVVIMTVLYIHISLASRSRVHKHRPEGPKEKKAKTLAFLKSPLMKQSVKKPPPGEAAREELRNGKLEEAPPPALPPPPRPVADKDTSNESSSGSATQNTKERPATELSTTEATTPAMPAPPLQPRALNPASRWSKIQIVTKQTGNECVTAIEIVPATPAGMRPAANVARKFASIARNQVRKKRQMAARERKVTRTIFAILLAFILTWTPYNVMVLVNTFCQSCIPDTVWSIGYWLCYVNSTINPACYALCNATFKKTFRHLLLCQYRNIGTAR
M4 ag – CHRM4 agonism in calcium assay. P08173. CHO-K1 hM4/Gqi5, Fluo-8 calcium fluorescence; vehicle 0%, full acetylcholine response 100%. hit rate 0.14% among 360,000. AID 624127. activation, % at 3 µM;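 active means activation above the run mean over all test wells plus 3 SD, cut at about 32% in these data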;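 further: peak over basal fluorescence ratio per well then scaled between controls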
CHO-K1 Ca antag – M1 antagonist counterscreen hit in parental CHO-K1 cells; inhibition, % at 3 µM; hit rate 0.6% among 360,000; ATP-induced calcium, Fluo-8 fluorescence; AID 602250;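 active means inhibition above a per-plate cutoff, the plate's mean sample inhibition plus 3 SD, cut at about 24% in these data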
CHO-K1 Ca ag – counter-screen for M1 agonists: effect in parental CHO-K1 cells; Fluo-8 calcium fluorescence; scaled to maximal ATP response, vehicle zero; activation, % at 3 µM; hit rate 0.48% among 360,000; AID 602248; in the data active means activation above about 15%;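 further: untransfected CHO-K1 host cells lacking M1 receptor as counterscreen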
CHRM4 antagonist – antagonists of human muscarinic M4 receptor (CHRM4); P08173; CHO-hM4 cells, ACh EC80, Fluo-8 calcium fluorescence; inhibition, % at 3 µM; hit rate 0.73% among 360,000; AID 624125;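 active means inhibition above its plate's cutoff, the mean inhibition of sample wells plus 3 SD, cut at about 27% in these data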
M1 PAM parental – counter-screen for M1 PAMs: effect in parental CHO-K1 cells; ATP EC20, Fluo-8 calcium fluorescence; 0% at ATP EC20, 100% at ATP max; activation, % at 3 µM; hit rate 0.02% among 360,000; AID 602247;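 active means activation above the run cutoff, the mean activation of all test compounds plus 3 SD, cut at about 40% in these data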;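 further: peak over basal fluorescence ratio in a 140 s read after ATP addition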
Each line names hits and unclear results; the compound was inactive in the other large screens.

COc1ccc(C(=O)CSc2nnc(CN3CCCCC3)n2-c2ccc(F)cc2)cc1	CHO-K1 Ca ag 20.4
COc1ccc(Cc2nnc(NC(=O)c3ccccc3Cl)s2)cc1OC	CHO-K1 Ca ag 22.4
O=C(Nc1ccccc1)Nc1cc(Cl)cc(Cl)c1	CHO-K1 Ca antag 24.3
O=C(c1ccccc1)c1ccc(OCC(O)CNCc2ccc(Cl)cc2)cc1 (stereo not drawn)	CHO-K1 Ca ag 18
COc1ccc(-n2c(Cc3cccn3C)nnc2SCC(=O)Nc2ccc3c(c2)OCCO3)cc1	none
CC(OC(=O)c1ccc(F)c(S(=O)(=O)N2CCOCC2)c1)C(=O)NC1CCCC1 (stereo not drawn)	CHO-K1 Ca antag 26.8
CC1C(=O)N(Cc2cn(CCC3OCCCO3)nn2)CCS(=O)(=O)N1Cc1ccc(-c2ccc(F)cc2)cc1 (stereo not drawn)	none
O=C(Nc1ccc(C(F)(F)F)cc1)c1ccc(NC(=O)C2CCCO2)cc1 (stereo not drawn)	none
CCOCCCNC(=O)c1[nH]c(C)c(C(C)=O)c1C	CHO-K1 Ca antag 24.0
CCOC(=O)CN(C(=O)CSc1nnc(CNc2ccc(F)cc2)n1C)c1ccccc1	CHRM4 PAM 18
COC(=O)c1ccccc1S(=O)(=O)N1CCC(C(=O)NCc2ccccn2)CC1	none
COc1ccc(NC(=O)c2c[nH]c(=O)n(-c3ccc(C)c(C)c3)c2=O)cc1OC	none
CC(=O)CSc1ncnc2sc3c(c12)CCC(C)C3 (stereo not drawn)	CHRM4 PAM 22.7
CCOC(=O)N1CCN(C(=O)CNC(=O)c2nn(-c3ccc(OC)c(OC)c3)c(=O)c3ccccc23)CC1	none
O=C(NCc1nnc(SCC(=O)N2CCCCC2)o1)c1c(F)cccc1Cl	none
CN(CCc1ccccc1)C(c1ccnc2ccccc12)c1nnnn1-c1ccc2c(c1)OCCO2 (stereo not drawn)	CHO-K1 Ca antag 26.1
OC[C@@H]1CN(Cc2ccc(-c3ccccc3)cc2)C[C@H](n2cnc3c(NCc4ccncc4)ncnc32)O1	CHO-K1 Ca ag 16.7
Cc1cccc(NC(=O)c2ccc(S(=O)(=O)NCc3cccnc3)cc2)c1C	none
CCOC(CNc1ncnc2c1cnn2C)OCC	none
CC(C)C[C@H]1CN([C@@H](Cc2ccccc2)CN2CCC[C@H]2CN2C(=O)C(=O)NC[C@@H]2Cc2ccc(O)cc2)C(=O)C(=O)N1CC1CCCCC1	none
CC(=O)Nc1ccc(C(=O)OCC(=O)NCCC2=CCCCC2)cc1	none
Cc1ccc(N2C(=O)c3ccccc3NC2c2ccccc2O)cc1 (stereo not drawn)	CHRM4 antagonist 45
Cc1cc(-n2cccn2)ccc1CN1CCN(CC(C)C)C(CCO)C1 (stereo not drawn)	CHRM4 antagonist 55
O=C(O)c1ccc2c(c1)C(=O)N(c1cccc3ccccc13)C2=O	none
CCOc1ccc(OCC)c(NC(=O)CN2CCN(c3ccc(C)cc3C)CC2)c1	CHRM4 PAM 19.8
CN(C)c1ccc(-c2cc(NC=O)c3ncc(-c4ccc(F)c(Cl)c4)n3c2)cc1	CHO-K1 Ca ag 20
COc1cc(C2CC(=O)Nc3ccccc3S2)cc(OC)c1OC (stereo not drawn)	CHRM4 antagonist 34.6
COc1ccccc1C(=O)NCCC(=O)N1CCN(c2ccc(C(F)(F)F)cn2)CC1	none
CCN(CC#CCC1(O)c2ccccc2-c2ccccc21)C(C)C	CHRM4 antagonist 35
O=C(NNC(=O)c1cc(-c2ccccc2)nc2ccccc12)Nc1cccc(Cl)c1	none
O=C(CC[C@H]1O[C@@H](n2cnc3c(NC(=O)c4ccccc4)ncnc32)[C@H](O)[C@@H]1O)NCCc1cc2ccccc2[nH]1	CHO-K1 Ca antag 27.2
N#CC1=C(N)Oc2nc(-c3ccccc3)[nH]c2C1c1cccnc1 (stereo not drawn)	CHO-K1 Ca antag 32
Cc1ccc(NC(=O)C2CCCN(C3=NS(=O)(=O)c4ccccc43)C2)c(O)c1 (stereo not drawn)	CHO-K1 Ca antag 26.3
COc1cccc(CN2CCN(C(=O)c3ccc(-c4ccccc4)cc3)CC2)c1	CHO-K1 Ca ag 16
O=C1C2C3c4ccccc4C(c4ccccc43)C2c2nc3ccccc3n21 (stereo not drawn)	none
CCOC(=O)C1=CC[C@@H](c2ccccc2)N(S(=O)(=O)c2ccc(C)cc2)[C@H]1c1ccc(C#N)cc1	none
COc1ccc2c(=O)c3ccccc3oc2c1	none
Cn1c(=O)[nH]c2c(nc(-c3ccc(Cl)cc3)n2C)c1=O	CHO-K1 Ca antag 28.7
Cc1ccc(S(=O)(=O)N2CCOCC2)cc1C(=O)N1C(=O)c2cccc(N)c2C1=O	CHRM4 PAM 27.2
O=C1C2C3C=CC(C4CC34)C2C(=O)N1Cc1ccccc1 (stereo not drawn)	none
Cc1ccc2nc(CN(C)C(=O)[C@H]3O[C@@H](n4ccc(=O)[nH]c4=O)[C@H](O)[C@@H]3O)[nH]c2c1	none
COc1ccc(CNC(=O)C2CC(c3ccc(F)cc3)=NO2)cc1 (stereo not drawn)	CHRM4 PAM 35.9
Cc1c(C(=O)Nc2cccc(Oc3ccccc3)c2)sc(=O)n1Cc1ccc(F)cc1	none
COc1ccc(N2CCN(Cc3nc4c(c(=O)n(C)c(=O)n4C)n3C(C)C(C)=O)CC2)cc1 (stereo not drawn)	none
COC(=O)CSc1ncnc2c1sc1nc(N3CCOCC3)c3c(c12)CCCC3	none
O=C1c2cccnc2C(=O)N1c1ccccc1-c1ccccc1	none
Cc1cc(C)n2nc(-c3ccc(Br)cc3)cc2n1	CHRM4 PAM 17.9
COc1cc(CNCCc2ccccc2)cc(Cl)c1OCc1ccccc1	CHRM4 antagonist 27
COc1cccc2cc(C(=O)C3=C(O)C(=O)N(CCN4CCOCC4)C3c3cccc(Cl)c3)oc12 (stereo not drawn)	CHO-K1 Ca antag 27
CCOc1cc(N2CCOCC2)c(OCC)cc1NC(=O)COC(=O)c1cc(C)oc1C	CHO-K1 Ca antag 25
COc1ccc(C2c3[nH]c4ccccc4c3CCN2C(=O)c2cc3ncccn3n2)c(F)c1 (stereo not drawn)	CHO-K1 Ca antag 25.8
CCC1CCCCN1S(=O)(=O)c1ccc(S(=O)(=O)N2CCN(S(=O)(=O)CC)CC2)cc1 (stereo not drawn)	none
Cc1ccc2c(Cl)cc(Cl)c(OCC(=O)NCCc3ccccn3)c2n1	CHRM4 antagonist 76.8
O=C(CCc1nc(-c2ccccc2Cl)no1)Nc1cccnc1	none
CC1=CC(=O)C=C(C)C1=NOS(=O)(=O)c1ccccc1	CHRM4 antagonist 32
O=c1[nH]c(=O)n(C(c2ccccc2)c2ccccc2)cc1Br	none
